PubChem BioAssay (NCI)
About 83,000 compounds went through this panel and 20% of them were active in at least one assay; those are over-represented in the sample as a whole.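 Results are percent growth after 48 hours of single-concentration exposure. 100 means growth as in untreated cells, lower positive values show inhibition; negative values down to -100 show cell death.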 Unmarked numbers belong to inactive results. The source made the active and inactive calls. The calls were made as follows: active = growth percent below 10; inactive = the rest.

Experiments:
Experiment in all cases: NCI-60 one-dose screen, 48 h (100 = growth as untreated, 0 = no growth, -100 = all killed)
Settings in all cases: 10 µM
NCI-H23 lung = system: NCI-H23 lung
NCI-H226 lung = system: NCI-H226 lung
NCI-H322M lung = system: NCI-H322M lung
HOP-62 NSCLC = system: HOP-62 NSCLC
NCI-H460 lung = system: NCI-H460 lung
HOP-92 NSCLC = system: HOP-92 NSCLC
NCI-H522 lung = system: NCI-H522 lung
A549/ATCC NSCLC = system: A549/ATCC NSCLC
786-0 renal = system: 786-0 renal
COLO 205 colon = system: COLO 205 colon

SMILES | growth (NCI-H23 lung) | growth (NCI-H226 lung) | growth (NCI-H322M lung) | growth (HOP-62 NSCLC) | growth (NCI-H460 lung) | growth (HOP-92 NSCLC) | growth (NCI-H522 lung) | growth (A549/ATCC NSCLC) | growth (786-0 renal) | growth (COLO 205 colon)
Cc1cc(C)c(C(=O)OC(C)CNC2CCCCC2)c(C)c1 (stereo not drawn) | 94.1% | 99.6% | 95.4% | 85.7% | 98% | 51.9% | 99.4% | 102% | 93.2% | 
Cc1ccc2oc(=O)cc(/C(=C3/C=CC=N3)c3ccc[nH]3)c2c1 | 9.51% (active) | -7.14% (active) | 25.4% | -11.3% (active) | -2.31% (active) | 7.28% (active) | -33.2% (active) | -21% (active) | 3.15% (active) | 
CC(Oc1ccc(Cl)cc1)c1ccccc1 (stereo not drawn) | 102% | 93% | 87.1% | 98.3% | 104% | 95% | 103% | 102% | 98.5% | 
O=C(N/N=C\c1cc(Cl)ccc1O)c1ccncc1 | 46% | 31.6% | 59.5% | 55.7% | 25.3% | 47.5% | 11.7% | 79.8% | 19.1% | 
CC(=O)Nc1nc(C)c(C(=O)NNC=O)s1 | 97.4% | 92.7% | 155% | 111% | 105% | 67.2% | 99.5% | 107% | 118% | 
Cc1ccc(C)c2c1sc1nc3n[nH]c(N)c3c(=N)n12 | 107% | 105% | 113% | 104% | 107% | 97.2% | 87.4% | 106% | 111% | 
CC(C)C[C@H](NC(=O)Cn1ccc2ccccc2c1=O)B(O)O | 74.5% | 11.5% | 102% | 98.4% | 106% | 99% | 28.6% | 84.9% | 70.3% | 
COc1cc(-c2n/c(=C\c3c(O)[nH]c4ccccc34)cc3c2=Nc2ccccc2-3)cc(OC)c1OC | 22.9% | 22% | 47.3% | 41.4% | 3.31% (active) | 22.9% | -7.72% (active) | 9.21% (active) | 16.7% | -49.2% (active)
O=C1/C(=C/c2cccs2)CCC/C1=C\c1cccs1 | 81.5% | 80.9% | 85.3% | 96.7% | 92.1% | 66% | 76.7% | 88.4% | 108% | 117%
C=CCOc1ccc2c(c1)CC=C1[C@@H]2CC[C@]2(C)C(=O)/C(=N/O)C[C@@H]12 | 95.1% | 96.1% | 81.2% | 103% | 60.3% | 101% | 80.7% | 84.3% | 79.2% | 91.3%
Cc1cc(=O)oc2cc(OCc3cn(CC(O)CO)nn3)ccc12 (stereo not drawn) | 94.1% | 104% | 109% | 103% | 111% | 111% | 107% | 105% | 111% | 108%
Cc1cc2cc3c(=O)[nH]c(=O)cc-3n(CC(O)C(O)C(O)CO)c2cc1C (stereo not drawn) | 106% | 110% | 119% | 81.1% | 101% | 111% | 96.2% | 97.8% | 103% | 93.1%
C[C@@H]1N=C(c2ccc(Br)cc2)Nc2nc3ccccn3c2C1=O | 53.7% | 68.3% | 74% | 55.8% | 32.5% | 59.5% | 34.8% | 54.7% | 83.1% | 26.3%
COc1c(-c2c3sc(=O)[nH]c3nc3c2c(=O)[nH]n3C(C)C)cc2c(c1OC)OCO2 | 100% | 85.8% | 92.2% | 94.5% | 107% | 72.2% | 86% | 95.8% | 86.5% | 117%
Cc1ccc(S(=O)(=O)Nc2cccc3[nH]c(C(F)(F)F)nc23)cc1 | 39.5% | 68.4% | 36.4% | 36.4% | 7.86% (active) | -3.66% (active) | -6.23% (active) | 24% | 47.7% | -21.6% (active)
CCCCN(CCCC)c1ccc(C(=NC(C)CCCN(CC)CC)c2ccc(N(C)C)cc2)cc1 (stereo not drawn) | -60.3% (active) | -34.9% (active) | -14.2% (active) | -80.4% (active) | -76.9% (active) | -45.5% (active) | -66.8% (active) | -16.4% (active) | -86.4% (active) | -88.4% (active)
COc1cccc(C2(C)Nc3ccccc3-c3nc4ccccc4n32)c1 (stereo not drawn) | 102% | 102% | 92% | 97.7% | 101% | 93.4% | 103% | 102% | 101% | 109%
COc1ccc(-c2nnc(COc3ccc(NC(=O)Nc4ccccc4)cc3F)o2)cc1 | 92.4% | 95.2% | 90.1% | 89.2% | 84.4% | 52.2% | 52.5% | 93.3% | 79.1% | 110%
CCCCCCCC/C=C/CCCCCCCCC1=NCCN1CCO | 76.5% | 86.9% | 55.5% | 75.9% | -34% (active) | -5.31% (active) | 76.7% | 77.5% | 75% | 70.7%
COc1cc(Cl)cc(-c2nn(-c3cccc(NC(=O)Nc4cccc(C(F)(F)F)c4)c3)cc2-c2ccncc2)c1 | -5.1% (active) | 3.94% (active) | 26.2% | 15.5% | -6.11% (active) | -27.3% (active) | -18.6% (active) | 8.08% (active) | 13.2% | -31.2% (active)
COc1ccc(C(=O)c2sc3nc(-c4cccs4)ccc3c2N)cc1OC | 74.3% | 73% | 85% | 70.6% | 36.1% | -0.708% (active) | 24% | 35.8% | 70.7% | 40.9%
Cn1c([N+](=O)[O-])cnc1/C=C1\Oc2ccc(Br)cc2C1=O | -9.69% (active) | -38.1% (active) | -10.5% (active) | -23.7% (active) | -35% (active) | -32% (active) | -49.4% (active) | -24.8% (active) | -52.9% (active) | -42.1% (active)
Cc1nc2sccn2c1-c1csc(Nc2cccc(Cl)c2C)n1 | 52.1% | 57.3% | 81% | 79.3% | 61.2% | 16.3% | 41.8% | 37.5% | 63.3% | 69.7%
CC1=CSC2=NC(c3ccc(Cl)c(Cl)c3)=CC(c3ccc(Cl)cc3)N12 (stereo not drawn) | 32.3% | 38.1% | -4.79% (active) | 30.9% | 53.7% | -42.1% (active) | -20.7% (active) | 51.1% | 22.3% | 104%
COc1cc(-c2nc3ccc(C)cc3[nH]2)ccc1OCC(=O)N=Nc1c(O)[nH]c2ccccc12 | -17.5% (active) | 112% | -33.9% (active) | -49.4% (active) | -70.5% (active) | -12.7% (active) | -63.5% (active) | 8.54% (active) | -93.5% (active) | -37.8% (active)
CC(C)OCc1cc(CN2CCN(c3cccc(Cl)c3)CC2)c(O)c2ncccc12 | -44.8% (active) | 1.5% (active) | -10.6% (active) | -0.196% (active) | 0.361% (active) | -35.2% (active) | -26.2% (active) | -5.68% (active) | 0.332% (active) | -43.1% (active)
COc1cc(-c2nc3ccc(C)cc3[nH]2)ccc1OCc1nnc(-c2ccc(CC(C)C)cc2)o1 | 93.2% | 86.9% | 97.2% | 90.6% | 90.8% | 79.4% | 97.4% | 93.5% | 90% | 103%
COc1cc(CSc2nc3ccc(Cl)cc3c(=O)n2-c2ccccc2)cc(OC)c1OC | 79% | 89.2% | 85.7% | 72% | 96.6% | 89% | 38.5% | 73.9% | 89.3% | 84.5%
